Values joined by “and” are separate entries in the source; they are usually repeats but may differ in a detail not shown here. Equal entries are not always repeated. Values without a mark were called inactive. Inconclusive results are not listed. A call without a number means that no potency is given here. Active and inactive are the calls of the source. Unless noted, calls come from the whole dose curve; as a rule, active = well fitted curve in either direction with a large enough effect (not every such curve was filed as active); inconclusive = small, poorly fitted or top-dose-only effect, or another doubt; inactive = flat fitted curve, though single readings scatter.
Experiments:
[1] = AP1 Signaling Pathway (AID 357); settings: ME-180 AP-1-bla reporter, EGF-induced, beta-lactamase ratio, 5 h; at 7.69 µM (top of the series) unless noted;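 note: ME-180 reporter cells stimulated with EGF at its EC50 level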
Summary of the method: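 Read-out was the 460nm/530nm emission ratio (excitation 405nm) after CCF4 loading for 2.5 hours at room temperature. Cells carried an AP-1-driven beta-lactamase reporter, were stimulated with EC50 EGF plus compound for 5 hours, and AC50 values came from titrations.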

[2] = biological target: Cytochrome P450 1A2 (Homo sapiens) (UniProt P05177); assay: p450-cyp1a2 (AID 410; calls by dose curve; note: potency is the fitted concentration of half-maximal effect); settings: recombinant CYP1A2, luciferin-ME demethylation, luminescence; series mostly up to 11.4 µM
Cytochrome P450 1A2 (Homo sapiens), sequence (P05177 whole entry, looked up): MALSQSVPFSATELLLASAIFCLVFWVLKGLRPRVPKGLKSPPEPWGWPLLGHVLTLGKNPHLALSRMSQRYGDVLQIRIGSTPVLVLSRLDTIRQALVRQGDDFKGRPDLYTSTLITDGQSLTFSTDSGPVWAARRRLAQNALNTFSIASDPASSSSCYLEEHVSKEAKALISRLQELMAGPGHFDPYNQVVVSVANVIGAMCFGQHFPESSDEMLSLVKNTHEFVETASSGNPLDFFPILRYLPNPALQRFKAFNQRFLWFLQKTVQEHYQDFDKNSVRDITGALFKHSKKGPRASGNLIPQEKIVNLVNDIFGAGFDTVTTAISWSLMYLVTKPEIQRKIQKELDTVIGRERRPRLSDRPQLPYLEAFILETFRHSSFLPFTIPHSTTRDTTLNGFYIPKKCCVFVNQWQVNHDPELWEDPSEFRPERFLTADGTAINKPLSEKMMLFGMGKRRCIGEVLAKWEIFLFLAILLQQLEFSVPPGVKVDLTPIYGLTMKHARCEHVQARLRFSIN
Summary of the method: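 O-Demethylation of luciferin 6' methyl ether by human CYP1A2 is monitored as luciferase luminescence. Substrate sits at Km (100uM); enzyme is 20nM. Values are scaled to 57 uM furafylline as maximal inhibition.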

[3] = Stat Signaling Pathway (AID 446); settings: ME-180 (cervical carcinoma) SIE beta-lactamase reporter, IL-6 stimulated, 5 h; at 7.69 µM (top of the series) unless noted;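 note: ME-180 cervical cancer cells given 40 pM IL-6 alongside compound; SIE-controlled beta-lactamase reporter measured as 460/530 nm FRET emission ratio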
Summary of the method: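 Normalization used AC90 stimulation (300 pM IL-6) and AC90 inhibition (125 nM pan-JAK inhibitor at 40 pM IL-6). The underlying signal is SIE-driven beta-lactamase in ME-180 cells after 5 h IL-6 exposure with compound.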

[4] = biological target: Glucocorticoid receptor (Homo sapiens) (UniProt P04150); assay: GR-GFP Redistribution (AID 450;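 active = compounds whose dose series gives a full or clear partial fitted curve of increased nuclear translocation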; note: potency is the fitted concentration of half-maximal effect); settings: U2OS GR-GFP nuclear translocation, laser cytometry, 2 h
Glucocorticoid receptor (Homo sapiens), sequence (P04150 whole entry, looked up, the tested form may be a part): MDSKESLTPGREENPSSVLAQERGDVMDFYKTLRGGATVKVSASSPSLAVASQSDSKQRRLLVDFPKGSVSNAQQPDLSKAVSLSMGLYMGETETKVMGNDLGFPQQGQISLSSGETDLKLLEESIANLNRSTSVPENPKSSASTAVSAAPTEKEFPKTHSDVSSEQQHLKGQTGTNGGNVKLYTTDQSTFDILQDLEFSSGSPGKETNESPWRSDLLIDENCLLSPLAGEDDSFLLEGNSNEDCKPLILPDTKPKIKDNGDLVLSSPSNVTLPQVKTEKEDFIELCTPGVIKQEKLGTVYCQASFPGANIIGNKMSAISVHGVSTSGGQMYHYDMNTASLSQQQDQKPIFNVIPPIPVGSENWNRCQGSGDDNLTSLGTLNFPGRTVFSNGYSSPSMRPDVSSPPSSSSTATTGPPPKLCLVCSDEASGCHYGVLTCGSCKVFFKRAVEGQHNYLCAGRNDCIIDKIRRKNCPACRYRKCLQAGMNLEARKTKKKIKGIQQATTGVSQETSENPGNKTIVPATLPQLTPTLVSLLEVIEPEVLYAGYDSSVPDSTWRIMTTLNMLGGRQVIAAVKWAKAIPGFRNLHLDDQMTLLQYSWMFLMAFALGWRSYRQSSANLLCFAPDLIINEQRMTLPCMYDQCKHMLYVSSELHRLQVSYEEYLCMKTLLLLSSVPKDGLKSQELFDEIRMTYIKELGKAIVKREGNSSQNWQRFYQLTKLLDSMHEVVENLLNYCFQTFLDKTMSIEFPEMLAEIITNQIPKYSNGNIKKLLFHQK

[5] = biological target: Glucocorticoid receptor (Homo sapiens) (UniProt P04150); assay: GR-EFC Redistribution (AID 451; calls by dose curve; note: potency is the fitted concentration of half-maximal effect); settings: CHO-K1 GR-EFC translocation, beta-gal luminescence, 2 h
Summary of the method: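 Translocation of GR-ED fusion to nuclear EA restores b-gal, read by luminescence after 1 h room-temperature detection. Engineered CHO-K1 biosensor cells, 1,000/well, exposed 2 h at 37 C to titrations up to 46 uM final.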

[6] = biological target: Mitogen-activated protein kinase 10 (Mus musculus) (UniProt Q61831); assay: JNK3 AlphaScreen Assay (AID 530); settings: JNK3 lysate, c-Jun phosphorylation; series mostly up to 11.4 µM;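 note: kinase came from lysate of stimulated human HepG2 cells; signal reports phosphorylation of biotinylated GST-cJun 1-79 at Ser73 with 10 µM ATP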
Summary of the method: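 qHTS titrations with 15 min compound pre-incubation before adding ATP (10 uM final). Read-out: AlphaScreen of Ser73-phosphorylated biotin-GST-cJun using HepG2 lysate JNK3 activated by IL-1β and TNFα.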

[7] = biological target: 3',5'-cyclic-AMP phosphodiesterase 4B (Homo sapiens) (UniProt Q07343); assay: qHTS Assay for Inhibitors of PDE-IV (AID 607; active = well fitted activation curve with a large enough effect in the main read-out, with a control signal flat, not every such curve was filed as active); settings: HEK293 ACTOne CNG channel cells, membrane potential fluorescence; series mostly up to 22.9 µM
3',5'-cyclic-AMP phosphodiesterase 4B (Homo sapiens), sequence (Q07343 whole entry, looked up): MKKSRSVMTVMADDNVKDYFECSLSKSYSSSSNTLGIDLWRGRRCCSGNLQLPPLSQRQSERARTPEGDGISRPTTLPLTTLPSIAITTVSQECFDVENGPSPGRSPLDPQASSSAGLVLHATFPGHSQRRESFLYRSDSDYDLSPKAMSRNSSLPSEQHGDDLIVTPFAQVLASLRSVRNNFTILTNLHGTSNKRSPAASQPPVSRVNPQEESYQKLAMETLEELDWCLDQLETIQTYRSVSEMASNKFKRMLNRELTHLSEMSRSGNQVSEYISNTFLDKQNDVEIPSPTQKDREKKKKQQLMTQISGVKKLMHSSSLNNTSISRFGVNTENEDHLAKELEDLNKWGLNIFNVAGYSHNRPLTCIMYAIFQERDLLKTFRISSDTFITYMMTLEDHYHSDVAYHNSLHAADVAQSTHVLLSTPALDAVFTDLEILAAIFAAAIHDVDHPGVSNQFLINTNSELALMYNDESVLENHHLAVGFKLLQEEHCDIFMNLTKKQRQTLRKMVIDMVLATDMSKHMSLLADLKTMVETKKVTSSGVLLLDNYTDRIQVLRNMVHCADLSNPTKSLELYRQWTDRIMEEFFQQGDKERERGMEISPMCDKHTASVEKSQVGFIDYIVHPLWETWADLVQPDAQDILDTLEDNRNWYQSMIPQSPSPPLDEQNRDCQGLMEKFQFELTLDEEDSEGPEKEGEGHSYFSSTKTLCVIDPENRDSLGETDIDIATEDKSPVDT
Summary of the method: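 HEK293 ACTOne cells with CNG channel (1000/well), endogenous PDE4; membrane potential dye, compounds up to 22.9 uM final. Fluorescence Ex 535/Em 590; RO 20-1724 (100 uM final) as reference.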

[8] = NFAT Signaling Pathway (AID 444); settings: Jurkat NFAT-bla M1, carbachol, beta-lactamase ratio, 5 h; at 7.69 µM (top of the series) unless noted;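 note: carbachol stimulus at about its EC50 of 1 µM final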
Summary of the method: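 Read-out: CCF4 FRET ratio (460 nm/530 nm) after 1 h RT dye loading, used for %activity and AC50 from titration series. Cells: Jurkat NFAT-β-lactamase/M1 line, treated with compound plus 1 uM carbachol for 5 h, 37 °C.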

[9] = biological target: Guanine nucleotide-binding protein G(i) subunit alpha-1 (Homo sapiens) (UniProt P63096); assay: qHTS Assay for Inhibitors of RGS12 GoLoco Motif Activity (Green Fluorophore) (AID 879; active = well fitted curve in the direction sought with a large enough effect; an effect the other way counts as inactive or inconclusive;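 note: negative values mean loss of peptide binding seen as reduced polarization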); settings: Galphai1/FITC-RGS12 GoLoco peptide, fluorescence polarization; series mostly up to 57.1 µM
Guanine nucleotide-binding protein G(i) subunit alpha-1 (Homo sapiens), sequence (P63096 whole entry, looked up): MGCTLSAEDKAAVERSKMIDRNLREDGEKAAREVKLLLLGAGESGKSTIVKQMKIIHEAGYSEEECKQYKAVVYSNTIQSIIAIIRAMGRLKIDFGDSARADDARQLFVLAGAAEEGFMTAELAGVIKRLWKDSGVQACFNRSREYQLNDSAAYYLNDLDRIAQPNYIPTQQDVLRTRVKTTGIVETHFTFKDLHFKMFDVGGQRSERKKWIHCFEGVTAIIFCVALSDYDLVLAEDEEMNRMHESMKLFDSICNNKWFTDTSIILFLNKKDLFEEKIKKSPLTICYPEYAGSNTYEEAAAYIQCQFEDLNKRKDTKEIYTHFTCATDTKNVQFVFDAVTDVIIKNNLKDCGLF
Summary of the method: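 A drop in FITC polarization marked displacement of the FITC-tagged RGS12 GoLoco peptide (10 nM) from Gαi1 (50 nM). Compounds were incubated 10 min at room temperature in Tris pH 7.5 buffer containing 150 mM NaCl, 0.1 mM GDP and 0.05% NP40; unlabeled peptide titration served as control.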

[10] = biological target: Pyruvate kinase (Leishmania mexicana) (UniProt Q27686); assay: qHTS Validation Assay for Inhibitors of Leishmania Mexicana Pyruvate Kinase (AID 945; active = well fitted curve in the direction sought with a large enough effect; an effect the other way counts as inactive or inconclusive); settings: purified L. mexicana pyruvate kinase, enzyme activity, E451W mutant enzyme; series mostly up to 57.5 µM
Pyruvate kinase (Leishmania mexicana), sequence (Q27686 2-499 E452W): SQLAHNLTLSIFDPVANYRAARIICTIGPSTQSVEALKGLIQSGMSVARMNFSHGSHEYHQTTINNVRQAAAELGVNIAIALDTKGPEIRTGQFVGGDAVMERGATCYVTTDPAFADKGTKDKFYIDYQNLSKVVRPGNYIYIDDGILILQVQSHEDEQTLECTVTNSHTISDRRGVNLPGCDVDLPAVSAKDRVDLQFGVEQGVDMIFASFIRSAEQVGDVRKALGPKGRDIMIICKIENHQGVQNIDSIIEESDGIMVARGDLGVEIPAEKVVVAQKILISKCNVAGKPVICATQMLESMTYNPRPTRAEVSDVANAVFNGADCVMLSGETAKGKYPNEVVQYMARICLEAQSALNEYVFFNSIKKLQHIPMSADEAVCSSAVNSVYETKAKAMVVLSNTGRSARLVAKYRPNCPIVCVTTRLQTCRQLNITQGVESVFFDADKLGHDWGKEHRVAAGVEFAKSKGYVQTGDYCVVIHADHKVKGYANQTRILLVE
Summary of the method: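 Luminescent ATP detection (PKLight) after a 1 h room-temperature reaction of 0.2 nM LmPYK E451W mutant with 0.5 mM PEP and 0.1 mM ADP at pH 7.2. Activity is normalized to DMSO-only control wells.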

[11] = biological target: Pyruvate kinase PKM (Homo sapiens) (UniProt P14618); assay: qHTS Assay for Activators of Human Muscle Pyruvate Kinase (AID 954; active = well fitted curve in the direction sought with a large enough effect, not every such curve was filed as active); settings: purified human muscle pyruvate kinase, luciferase-coupled luminescence, 1 h; series mostly up to 57.5 µM
Pyruvate kinase PKM (Homo sapiens), sequence (P14618 whole entry, looked up): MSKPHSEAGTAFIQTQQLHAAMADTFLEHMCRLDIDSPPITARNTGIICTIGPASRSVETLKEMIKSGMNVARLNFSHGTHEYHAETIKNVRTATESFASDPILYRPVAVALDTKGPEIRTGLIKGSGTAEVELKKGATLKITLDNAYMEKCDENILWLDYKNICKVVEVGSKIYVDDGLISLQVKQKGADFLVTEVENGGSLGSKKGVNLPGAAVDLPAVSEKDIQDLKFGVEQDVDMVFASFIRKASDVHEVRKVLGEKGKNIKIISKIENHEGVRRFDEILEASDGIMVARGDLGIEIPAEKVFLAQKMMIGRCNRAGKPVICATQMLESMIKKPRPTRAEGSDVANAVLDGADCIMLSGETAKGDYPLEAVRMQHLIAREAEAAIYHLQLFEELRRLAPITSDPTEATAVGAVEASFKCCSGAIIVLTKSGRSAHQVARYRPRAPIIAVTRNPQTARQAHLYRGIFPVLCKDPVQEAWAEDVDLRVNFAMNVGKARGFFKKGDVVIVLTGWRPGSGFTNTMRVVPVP
Summary of the method: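 Compound pinned into substrate mix (0.5 mM PEP, 0.1 mM ADP), then 0.1 nM PKM2 added; 1 h, RT. Stop/detection luciferase reagent added, luminescence read. Normalized to no-inhibition and no-enzyme or reference-inhibitor controls.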

[12] = biological target: Alpha-galactosidase A (Homo sapiens) (UniProt P06280); assay: Counterscreen for Glucocerebrosidase Inhibitors: qHTS Assay for Human alpha-Galactosidase at pH 4.5 (AID 992; active = well fitted curve in the direction sought with a large enough effect; an effect the other way counts as inactive or inconclusive); settings: purified enzyme, fluorogenic substrate; series mostly up to 76.9 µM
Alpha-galactosidase A (Homo sapiens), sequence (P06280 whole entry, looked up): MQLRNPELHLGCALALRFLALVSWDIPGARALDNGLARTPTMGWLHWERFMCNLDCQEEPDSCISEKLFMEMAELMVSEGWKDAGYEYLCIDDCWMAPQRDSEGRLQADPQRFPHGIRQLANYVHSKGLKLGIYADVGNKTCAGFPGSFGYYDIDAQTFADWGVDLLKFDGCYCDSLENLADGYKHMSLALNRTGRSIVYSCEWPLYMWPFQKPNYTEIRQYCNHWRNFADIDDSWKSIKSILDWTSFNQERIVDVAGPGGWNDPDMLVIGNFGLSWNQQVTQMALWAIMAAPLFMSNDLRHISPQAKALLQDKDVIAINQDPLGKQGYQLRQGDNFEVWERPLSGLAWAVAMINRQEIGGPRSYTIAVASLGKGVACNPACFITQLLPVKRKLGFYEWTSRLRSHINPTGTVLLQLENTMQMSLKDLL
Summary of the method: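 Steps: enzyme (2 nM final), then compound across 0.7 nM to 77 uM, then 80 uM fluorogenic galactopyranoside substrate; incubate 20 min at room temperature; quench at pH 10; measure fluorescence at 365/440 nm.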

[13] = biological target: alpha-glucosidase (Oryza sativa, rice) (UniProt Q653V4); assay: Counterscreen for Glucocerebrosidase Inhibitors: qHTS Assay for Rice alpha-Glucosidase at pH 5.0 (AID 997; active = well fitted curve in the direction sought with a large enough effect; an effect the other way counts as inactive or inconclusive); settings: rice alpha-glucosidase enzyme activity; series mostly up to 76.9 µM
Summary of the method: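 Endpoint fluorogenic assay at pH 5.0: compounds (0.7 nM to 77 uM) titrated against 4 nM rice enzyme and 400 uM 4-MU-alpha-glucoside for 20 min at room temperature; NaOH/glycine stop, read ex 365/em 440 nm, Hill-fitted AC50.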

SMILES | activity change, negative = inhibition [1] | Potency [2] | activity, negative = inhibition [3] | Potency [4] [µM] | Potency [5] [µM] | Potency [6] | Potency [7] | activity change, negative = inhibition [8] | outcome [9] | outcome [10] | outcome [11] | outcome [12] | Potency [13]
CCN1/C(=C\C(C)=O)Sc2ccc(OC)cc21 | -18.4% [at 38 µM] | 0.631 µM (active) | 2.84% [at 38 µM] | > 46 | > 46 | inactive | inactive | – | – | – | – | – | –
C[C@@]12C(=O)OC(=O)[C@@]1(C)[C@H]1CC[C@@H]2O1 | -102% [at 38 µM] (active) | – | – | – | > 46 | inactive | inactive | -104% [at 38 µM] (active) | inactive | inactive | inactive | inactive | inactive
O[C@H](CN1CCN(c2cccc(Cl)c2)CC1)C(c1ccccc1)c1ccccc1 | -10.5% [at 38 µM] | 12.6 µM (active) | 24.9% [at 38 µM] | > 46 | > 46 | inactive | inactive | – | inactive | inactive | inactive | inactive | inactive
Cc1cc(OCC(=O)O)c(Cl)cc1Cl | 2.52% | – | – | > 46 | > 9.22 | inactive | inactive | 2.25% | – | – | – | – | –
COC(=O)[C@H]1[C@H]2C[C@H]3c4[nH]c5ccccc5c4CCN3C[C@@H]2CC[C@@H]1O | 3.48% [at 38 µM] and 8.69% [at 38 µM] | – | 1% [at 38 µM] and -19.7% [at 38 µM] | – | – | inactive | inactive | -14.1% [at 38 µM] | inactive | inactive | inactive | inactive | inactive
O=P(O)(CCP(=O)(O)c1ccccc1)c1ccccc1 | -9.71% | – | 1.66% | > 46 | > 9.22 | inactive | inactive | 12.9% | – | – | – | – | –
COc1cc2c(cc1O)CC[C@@H]1[C@@H]2CC[C@@]2(C)[C@H](O)CC[C@H]12 | -4.01% [at 38 µM] | – | -17.5% [at 38 µM] | > 46 | > 46 | inactive | inactive | -2.76% [at 38 µM] | inactive | inactive | inactive | inactive | inactive
CSC(N)=NCCC[C@@H](N)C(=O)O | 19.2% [at 38 µM] | – | 10.5% [at 38 µM] | > 46 | > 46 | inactive | inactive | 6.92% [at 38 µM] | inactive | inactive | inactive | inactive | inactive
Nc1ccc(-c2ccc(Nc3cc(S(=O)(=O)O)c(N)c4c3C(=O)c3ccccc3C4=O)cc2)c(S(=O)(=O)O)c1 | 3.81% | – | -2.95% | > 46 | > 9.22 | inactive | inactive | -2.33% | – | – | – | – | –
CC(C)(C)[C@@]1(O)CCN2C[C@@H]3c4ccccc4CCc4cccc(c43)[C@@H]2C1 | -4.55% [at 38 µM] and 8.62% [at 38 µM] | – | -1.04% [at 38 µM] and -27.5% [at 38 µM] | > 46 | > 46 | – | inactive | -14.6% [at 38 µM] and -5.47% [at 38 µM] | – | inactive | inactive | inactive | inactive
CO/N=C(\C(=O)N[C@@H]1C(=O)N2C(C(=O)O)=C(CSc3nc(=O)c(O)nn3C)CS[C@@H]12)c1csc(N)n1 | -11.1% [at 38 µM] | – | – | > 46 | > 46 | – | inactive | 4.37% [at 38 µM] | inactive | inactive | inactive | inactive | inactive
N.N.N.N.N.N.N.N.N.N.N.N.N.N.O.O.[Ru].[Ru].[Ru] | 17.6% [at 38 µM] | – | -27% [at 38 µM] | > 46 | > 46 | inactive | inactive | -5.33% [at 38 µM] | inactive | – | inactive | inactive | inactive
C[N+](C)(C)c1cc2c(nn1)Nc1ccccc1S2 | -0.66% | 2 µM (active) | 19.9% | > 46 | > 9.22 | inactive | inactive | – | – | – | – | – | –
